Source: PubChem BioAssay (several laboratories)
Only some compounds are listed: those with a hit (about 3.7% of all), similar ones and a draw of the others.
Rce1 inh: yeast Rce1p protease inhibitors, primary screen, biochemical, fluorescence, cell-free homogeneous | yeast membranes, quenched prenylated peptide cleavage fluorescence | calls only | 0.27% of 290,000 active | AID 2563, 2010;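 active = fall in fluorescence gain of 50% or more versus controls, with final raw signal at or below 3038400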
Target sequence (Q03530 whole entry, looked up): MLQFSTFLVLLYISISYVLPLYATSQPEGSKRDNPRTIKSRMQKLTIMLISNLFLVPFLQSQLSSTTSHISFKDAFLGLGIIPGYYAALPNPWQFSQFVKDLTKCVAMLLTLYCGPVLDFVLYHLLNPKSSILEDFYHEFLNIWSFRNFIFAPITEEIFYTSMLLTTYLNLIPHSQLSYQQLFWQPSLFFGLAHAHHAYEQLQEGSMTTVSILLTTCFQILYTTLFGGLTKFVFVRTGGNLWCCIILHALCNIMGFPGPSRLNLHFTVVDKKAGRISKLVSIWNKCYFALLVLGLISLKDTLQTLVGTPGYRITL
tim23-1 inh: growth inhibitors of tim23-1 mutant yeast, primary screen, luminescence, uHTS. S. cerevisiae tim23-1 growth, BacTiter-Glo luminescence, 24 h. inhibition, % at 20 µM. 1.3% of 330,000 active;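 active = growth inhibition of the mutant yeast at or above 50%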;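 also: temperature-sensitive mutant grown at 25 °C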
TIM10 inh: growth inhibitors of isogenic TIM10 control yeast, primary screen, counter-screen for tim10-1 yeast inhibitor project, luminescence, uHTS | S. cerevisiae TIM10 strain growth, BacTiter-Glo luminescence, 24 h | inhibition, % at 10 µM | 1.4% of 330,000 active | AID 463195, 2010;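 active = inhibition of 40% or more at the single tested concentration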;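 also: wild-type TIM10 isogenic control strain grown at permissive 25 °C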
PfHsp90 set2: growth inhibition of PfHsp90-expressing yeast, primary screen, antimalarial PfHsp90 inhibitor project, S. cerevisiae, BacTiter-Glo luminescence, single point, set 2. BacTiter-Glo ATP, 48 h; yeast lacking PDR1 and PDR3 efflux regulators. inhibition, % at 9.4 µM. 0.32% of 310,000 active;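 active = every replicate shows inhibition above about 80%, whatever the replicate mean, limit read from the data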
tim10-1 inh: growth inhibitors of tim10-1 mutant yeast, primary screen, luminescence, uHTS; S. cerevisiae tim10-1 ts strain growth, BacTiter-Glo, 24 h; inhibition, % at 20 µM; 2.2% of 330,000 active; AID 463190, 2010;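 active = inhibition of at least 40%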;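 also: mutant grown at 25 °C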
tim10-1 conf: growth inhibitors of tim10-1 mutant yeast, confirmation, single concentration, luminescence, S. cerevisiae. 56% of 7,400 active. S. cerevisiae tim10-1 ts strain growth, BacTiter-Glo, 24 h. inhibition, % at 20 µM. shares compounds with tim10-1 inh;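 active = inhibition of yeast growth at or above a set limit in either of two repeat tests at 20 µM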;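 also: tim10-1 mutant grown at permissive 25 °C to find synthetic lethal compounds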
Each line names hits and unclear results; the compound was inactive in the other large screens (follow-up assays come after a bar, where shown).

O=C1CCc2cc(S(=O)(=O)Nc3ccc(F)cc3)ccc2N1	none (no result: Rce1 inh)
Cc1ccc(S(=O)(=O)N(Cc2ccccc2)c2ccccc2C(=O)NCc2ccco2)cc1	tim10-1 inh 41 (no result: PfHsp90 set2) | tim10-1 conf inactive
c1ccc(OCc2nnc3sc(-c4cccs4)nn23)cc1	tim10-1 inh 47 (no result: PfHsp90 set2) | tim10-1 conf inactive
COc1ccc(NC(=O)c2cc([N+](=O)[O-])ccc2O)cc1	PfHsp90 set2 76, tim10-1 inh 52 | tim10-1 conf 51
CC1C2CC(C(CN(C)C)/C2=N/O)C1(C)C (configuration not stated)	tim10-1 inh 44.4 | tim10-1 conf inactive
COC(=O)[C@]1(C)N[C@H](CN(C)C(=O)C2CCCCC2)[C@@H]2C(=O)N(C)C(=O)[C@@H]21	none (no result: Rce1 inh)
C/C(CC(=O)Nc1ccc(C)c(Cl)c1)=N\NC(=O)Cc1ccccc1	none
COc1ccc(C(C(=O)NC2CCCC2)N(C(=O)c2ccoc2C)c2cc(C)cc(C)c2)cc1 (configuration not stated)	none
C/C(=N/NC(=O)c1cc2ccccc2cc1O)C1C(=O)c2ccccc2C1=O	tim10-1 inh 47 | tim10-1 conf 32
CCCNC(=O)CCn1cc(-c2ccc(OC)cc2)nc1-c1ccncc1	none
O=C(O)Cc1ccc(OCc2ccc(Cl)nc2)cc1	none
COc1ccc(Nc2cc(Nc3ccccc3)ncn2)cc1	none
COc1cc(C(=O)N/C(=C\c2cn(C)c3ccccc23)C(=O)NCCN2CCOCC2)cc(OC)c1OC	none
CCC(Sc1nc2c(c(=O)n1CC)SC(C)C2)C(=O)OC (configuration not stated)	none
O=c1c2nnn(-c3ccccc3)c2ncn1C/C=C/c1ccccc1	none
O=C(CCN1CCc2ccccc2C1)Nc1ccccc1	none
CCN(CC)CCN(C(=O)c1ccc2ccccc2c1)c1nc2ccc(OC)cc2s1	tim10-1 inh 49 | tim10-1 conf inactive
COc1ccc(-c2cn3c(C)c(C(=O)N4CCc5ccccc5C4)sc3n2)cc1	tim10-1 inh 43 | tim10-1 conf 37
COc1ccc(C(=O)NC2CCCc3c2cnn3-c2cc(F)cc(F)c2)c(OC)n1 (configuration not stated)	none
CCOc1ccccc1C=Nc1ccccc1C(=O)Nc1ccccc1	tim10-1 inh 46 | tim10-1 conf inactive
S=c1nc[nH]c2c1sc1nc(N3CCOCC3)c3c(c12)CCCC3	tim10-1 inh 43.3 | tim10-1 conf inactive
COc1ccc2nc(N3CCC(C)CC3)c(C#N)cc2c1	tim10-1 inh 46 | tim10-1 conf inactive
O=C(Nc1ccc(N2CCN(C(=O)c3ccco3)CC2)c(Cl)c1)c1cc2ccccc2o1	none
Cc1cc(C)nc(NCCC(=O)O)n1	none
CCN(CC(=O)Nc1c(F)cccc1F)C(=O)Cc1csc(-c2ccccc2)n1	none (no result: PfHsp90 set2)
CSc1ccccc1OCc1cc(C(=O)N2CCSCC2)no1	none
Cc1cccc(NC(=S)NC(=O)c2cccs2)n1	tim10-1 inh 45 | tim10-1 conf inactive
NC(=O)CSc1nc2sc3c(c2c2ncnn12)CCCC3	tim10-1 inh 42.3 | tim10-1 conf 34.2
CCCN(CCC)c1ncnc2nc[nH]c12	tim10-1 inh 45 | tim10-1 conf inactive
C/C(CC(=O)Nc1ccc(N(C)C)cc1)=N\NC(=O)c1ccc(C(C)(C)C)cc1	tim10-1 inh 53 | tim10-1 conf 33
CC(C)CC(=O)Nc1nc(-c2ccc(S(=O)(=O)N3CCOCC3)cc2)cs1	none
O=C1c2cccc(Cl)c2C(=O)c2c1cccc2N1CCCC1	tim10-1 inh 53 | tim10-1 conf 38
O=[N+]([O-])c1cc(/C=N/O)ccc1SCc1ccccc1Cl	tim10-1 inh 47 (no result: PfHsp90 set2) | tim10-1 conf inactive
COc1ccc2c(c1)C1C=CCC1C(c1cc3c(cc1Br)OCO3)N2 (configuration not stated)	tim10-1 inh 51 (no result: PfHsp90 set2) | tim10-1 conf 38
S=C(NCCc1ccccc1)Nc1ccc(Nc2ccccc2)cc1	tim10-1 inh 52.0 | tim10-1 conf 34.1
CC(NC(=O)c1ccc(F)cc1)c1nc2ccccc2n1Cc1ccccc1F (configuration not stated)	tim10-1 inh 42 | tim10-1 conf 29
CC1CC2=C(NC(=S)NC2c2ccc(F)cc2)/C(=C/c2ccc(F)cc2)C1 (configuration not stated)	tim10-1 inh 45.6 | tim10-1 conf inactive
CCOC(=O)c1c(-c2ccc(C)o2)csc1NC(=S)NC(=O)N(C)C	tim10-1 inh 55 | tim10-1 conf 45
O=C(NCc1ccc(F)cc1)C1CC(=O)N(C2CCCC2)C1 (configuration not stated)	none (no result: Rce1 inh)
CCCS(=O)(=O)N1CCC(C(=O)NCC2CCCO2)CC1 (configuration not stated)	none (no result: Rce1 inh)
COc1ccc(C(C(=O)NC2CCCC2)N(C(=O)c2ccoc2C)c2ccc(C)c(C)c2)cc1 (configuration not stated)	tim10-1 inh 41 | tim10-1 conf inactive
CCOC(=O)COn1c(=O)c(-c2cc3ccccc3o2)[n+]([O-])c2ccccc21	tim10-1 inh 44 (no result: PfHsp90 set2) | tim10-1 conf inactive
CN(CC(=O)Nc1ccc(N2CCOCC2)cc1)C(=O)CCc1cc(C(C)(C)C)c(O)c(C(C)(C)C)c1	none (no result: Rce1 inh)
Cc1noc(C)c1C(=O)OC(C)C(=O)N(C)c1ccccc1 (configuration not stated)	none (no result: Rce1 inh)
S=C(NCCC(c1ccccc1)c1ccccc1)Nc1ccc(Cl)cc1	tim10-1 inh 54.7 | tim10-1 conf inactive
CC1CCN(c2oc(-c3ccc(F)cc3)nc2C#N)CC1	Rce1 inh active, tim10-1 inh 99 | tim10-1 conf inactive
Cc1cccc(NC(=O)c2ccc([N+](=O)[O-])s2)n1	tim10-1 inh 61 | tim10-1 conf 58
Cc1ccc(CC(=O)Nc2nc3ccccc3s2)cc1	tim10-1 inh 44 | tim10-1 conf inactive
O=C(O)/C(=C\c1ccc(-c2ccccc2[N+](=O)[O-])o1)c1ccccc1	tim10-1 inh 40 | tim10-1 conf 52
Cc1ccccc1N1CCN(S(=O)(=O)c2nnc(NC(=O)c3ccco3)s2)CC1	tim10-1 inh 46 | tim10-1 conf inactive
Cc1nn(-c2ccccc2)c2c1C(c1ccncc1)C(C#N)=C(N)O2 (configuration not stated)	none
C[C@H](c1ccccc1)n1nnc(COCc2ccccc2)c1C#CCOCc1ccccc1	none
Cc1nc(SC2CC(=O)N(c3ccccc3)C2=O)n[nH]1 (configuration not stated)	none (no result: Rce1 inh)
CCc1nnc(NC(=O)CN2CCN(Cc3ccccc3Cl)CC2)s1	none
O=C(NCCc1nc2ccccc2[nH]1)C1CCC(=O)N(CCc2cccc(F)c2)C1 (configuration not stated)	none
CCc1nc(Nc2ccccc2OC)c2oc3ccccc3c2n1	tim10-1 inh 42 | tim10-1 conf inactive
CCOC(=O)N1CCN(C(=O)c2ccc(NC(=O)c3ccc(C)cc3)cc2)CC1	tim10-1 inh 44 | tim10-1 conf inactive
Nc1ncnc2nc[nH]c12	none
